Where “and” joins values, the source holds several entries; their conditions need not be identical. Equal entries are not always repeated. Screen size: about 5,500 compounds; about 2,000 (36%) were called active. Another 18% or so got no clear call; they are omitted. Cut-off read from the data, not from the text of the source: active = normalized growth mostly below about 0.91 (no sharp cut-off); inconclusive = no clear call, values can overlap the other calls; inactive = mostly above about 0.92. The list shows a part of the results.
Assay: chemical genetic growth profiling, strain panel (AID 1159580);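 note: tested at 20 µM; growth read once vehicle control cultures reached saturation at 30 °C; 1 = growth at the plate median or of vehicle wells; lower values mean less growth of the strain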
Settings: S. cerevisiae deletion strains, growth OD

Measured: normalized growth

CN[C@@H]1[C@H](OC2[C@H](O[C@H]3[C@H](O)[C@@H](O)[C@H](N=C(N)N)[C@@H](O)[C@@H]3N=C(N)N)O[C@@H](C)[C@]2(O)C=O)O[C@@H](CO)[C@H](O)[C@H]1O (stereo not given in full)
inactive: locus YAL013W, strain DEP1, active compounds read low 1 | locus YAL021C, strain ccr4, active compounds read low 1 | locus YAL026C, strain drs2, active compounds read low 0.993 | locus YAL030W, strain snc1, active compounds read low 1.01 | locus YBL061C, strain skt5, active compounds read low 1.01 | locus YBR009C, strain hhf1, active compounds read low 0.988 | locus YBR021W, strain FUR4, active compounds read low 1.02 | locus YBR023C, strain chs3, active compounds read low 1 | locus YBR171W, strain sec66, active compounds read low 1.01 | locus YBR229C, strain ROT2, active compounds read low 1.02 | locus YBR231C, strain swc5, active compounds read low 1.03 | locus YBR279W, strain paf1, active compounds read low 0.999 | locus YCL011C, strain gbp2, active compounds read low 0.992 | locus YCL016C, strain dcc1, active compounds read low 0.98 | locus YCL029C, strain bik1, active compounds read low 1.01 | locus YCL069W, strain vba3, active compounds read low 1.01 | locus YCR088W, strain abp1, active compounds read low 0.998 | locus YDL005C, strain med2, active compounds read low 1.01 | locus YDL035C, strain GPR1, active compounds read low 1.01 | locus YDL040C, strain nat1, active compounds read low 0.999 | locus YDL074C, strain BRE1, active compounds read low 1.01 | locus YDL101C, strain DUN1, active compounds read low 1.01 | locus YDL134C, strain PPH21, active compounds read low 1.01 | locus YDL185W, strain tfp1, active compounds read low 0.996 | locus YDL192W, strain arf1, active compounds read low 1.01 | locus YDR001C, strain nth1, active compounds read low 0.987 | locus YDR069C, strain doa4, active compounds read low 1.04 | locus YDR101C, strain arx1, active compounds read low 1.01 | locus YDR137W, strain rgp1, active compounds read low 1.03 | locus YDR159W, strain sac3, active compounds read low 0.978 | locus YDR162C, strain NBP2, active compounds read low 1 | locus YDR195W, strain ref2 1.04 | locus YDR297W, strain sur2, active compounds read low 1.02 | locus YDR318W, strain mcm21, active compounds read low 1.01 | locus YDR334W, strain swr1, active compounds read low 1.01 | locus YDR335W, strain msn5, active compounds read low 1.01 | locus YDR388W, active compounds read low 1.02 | locus YDR392W, strain spt3, active compounds read low 0.959 | locus YDR502C, strain sam2, active compounds read low 1.02 | locus YEL003W, strain gim4, active compounds read low 1.01 | locus YEL037C, strain rad23, active compounds read low 1 | locus YEL061C, strain CIN8 (second series), active compounds read low 1.01 | locus YEL061C, strain CIN8, active compounds read low 1.01 | locus YER015W, strain faa2, active compounds read low 1 | locus YER016W, strain bim1, active compounds read low 0.987 | locus YER110C, active compounds read low 1.03 | locus YER111C, strain swi4, active compounds read low 1 | locus YER155C, strain BEM2 (second series), active compounds read low 1.04 | locus YER155C, strain BEM2, active compounds read low 0.995 | locus YER167W, strain BCK2, active compounds read low 1.01 | locus YFR010W, strain ubp6, active compounds read low 1.03 | locus YGL078C, strain dbp3, active compounds read low 1 | locus YGL086W, strain mad1, active compounds read low 1.01 | locus YGL167C, strain pmr1, active compounds read low 1.02 | locus YGL173C, strain kem1, active compounds read low 1.03 | locus YGL227W, strain vid30, active compounds read low 0.998 | locus YGL240W, strain doc1, active compounds read low 1.05 | locus YGL248W, strain PDE1, active compounds read low 1.01 | locus YGL253W, strain hxk2, active compounds read low 0.977 | locus YGR135W, strain pre9, active compounds read low 1.01 | locus YGR229C, strain SMI1, active compounds read low 1 | locus YGR252W, strain gcn5, active compounds read low 1.01 | locus YHR013C, strain ard1, active compounds read low 1.01 | locus YHR027C, strain rpn1, active compounds read low 1 | locus YHR030C, strain SLT2, active compounds read low 1.01 and 0.961 | locus YHR079C, strain IRE1 (second series), active compounds read low 1.02 | locus YHR079C, strain IRE1, active compounds read low 0.991 | locus YHR094C, strain hxt1, active compounds read low 1.02 | locus YHR129C, strain ARP1, active compounds read low 1.01 | locus YHR142W, strain chs7, active compounds read low 1 | locus YHR200W, strain rpn10, active compounds read low 1.02 | locus YIL066C, strain RNR3, active compounds read low 1.02 | locus YIL073C, strain SPO22, active compounds read low 1.05 | locus YIL125W, strain kgd1, active compounds read low 1.01 | locus YIR030C, strain dcg1, active compounds read low 1.01 | locus YJL092W, strain hpr5, active compounds read low 1.01 | locus YJL095W, strain BCK1 (second series), active compounds read low 1.01 | locus YJL095W, strain BCK1, active compounds read low 1.01 and 0.996 | locus YJL115W, strain asf1, active compounds read low 1.01 | locus YJL129C, strain trk1, active compounds read low 1.02 | locus YJL134W, strain LCB3, active compounds read low 1 | locus YJL154C, strain vps35, active compounds read low 1 | locus YJL164C, strain tpk1, active compounds read low 0.983 | locus YJL166W, strain qcr8, active compounds read low 1.02 | locus YJL168C, strain set2, active compounds read low 1.01 | locus YJL187C, strain SWE1 (second series), active compounds read low 1.02 | locus YJL187C, strain SWE1, active compounds read low 1.01 | locus YJR043C, strain POL32, active compounds read low 1.01 | locus YJR066W, strain TOR1, active compounds read low 0.978 | locus YJR075W, strain HOC1, active compounds read low 1.01

Reference: PubChem BioAssay AID1159580 (chemical genetic matrix, 2015)
